EP2 modulator: modulators of human EP2 prostaglandin E2 receptor. EP2-expressing cells, cAMP HTRF FRET, PGE2 co-stimulation. AID 940. P43116. induction, % at 25 µM. 260,000 compounds, 0.83% hits;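 active means compounds whose cAMP rise, as percent of the full-agonist control response, exceeds 60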;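 further: rat C6 glioma line stably carrying human EP2 under a CMV promoter; the protocol text gives 20 µM as final concentration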
Target sequence (P43116 whole entry, looked up): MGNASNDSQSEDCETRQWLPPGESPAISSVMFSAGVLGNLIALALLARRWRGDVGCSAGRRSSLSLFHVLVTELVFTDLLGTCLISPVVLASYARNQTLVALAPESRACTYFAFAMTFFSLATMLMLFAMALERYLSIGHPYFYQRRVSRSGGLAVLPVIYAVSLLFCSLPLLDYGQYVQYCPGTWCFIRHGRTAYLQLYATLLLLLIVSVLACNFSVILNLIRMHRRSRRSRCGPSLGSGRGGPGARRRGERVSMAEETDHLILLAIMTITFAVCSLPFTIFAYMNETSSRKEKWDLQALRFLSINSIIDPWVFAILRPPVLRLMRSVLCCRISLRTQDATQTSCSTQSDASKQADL
S1P3 antagonist: S1P3 (human) receptor antagonism. CHO S1P3 NFAT-BLA reporter, FRET fluorescence, antagonist mode. inhibition, % at 4.98 µM. 170,000 compounds, 0.27% hits. AID 485;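 active means inhibition above the plate cutoff, the mean inhibition of test wells on that plate plus 3 SD, cut at about 28% in these data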;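 further: cells challenged with S1P at its EC80 of 0.8 µM; blue over green emission ratio from cleaved BLA substrate after 4 h stimulation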
PGE2 EP2 inh: inhibitors of human EP2 prostaglandin E2 receptor; C6 glioma cells expressing human EP2, cAMP TR-FRET; cells stimulated with saturating PGE2; inhibition, % at 25 µM; 260,000 compounds, 0.52% hits; AID 1422;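 active means percent inhibition above 40 after rounding to a whole number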;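 further: rat C6 glioma host cells with rolipram phosphodiesterase inhibitor present; the protocol text gives 20 µM as final concentration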
S1P4 ag: agonists of human S1P4 receptor. 220,000 compounds, 0.35% hits. O95977. activation, % at 4.98 µM. AID 1509. S1P4-expressing cell line, agonist reporter assay; in the data active means activation above about 11%
S1P4 antagonist: human S1P4 receptor antagonism; inhibition, % at 4.98 µM; O95977; S1P4-expressing cells, antagonist mode, reporter read-out; AID 1510; 220,000 compounds, 0.26% hits; in the data active means inhibition above about 29%
Pf gamet viab: inhibitors of late stage P. falciparum gametocyte viability. P. falciparum stage V gametocytes, ATP luminescence, 24 h. inhibition, % at 10.9 µM. 150,000 compounds, 0.065% hits. AID 743093;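 active means inhibition above the mean plus 3 SD of compounds within the control limits, set per campaign, cut at about 38% in these data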
Numbers stand for hits; i = inactive; nt = no result given; ! = not confirmed by another sample. Rows were chosen to be rich in hits. Some 1.9% of all compounds tested hit in one or more screens of this group.

SMILES	EP2 modulator	S1P3 antagonist	PGE2 EP2 inh	S1P4 ag	S1P4 antagonist	Pf gamet viab
CCc1c(C)sc2nc(C)nc(SCC(=O)Nc3ccccc3OC)c12	66	nt	i	nt	nt	nt
CCCCOC(=O)CN1C(=O)c2ccc(C(=O)OCCCC)cc2C1=O	63	i	i	i	i	nt
N#Cc1ccc(N=c2ssnc2Cl)cc1	i	nt	147	i	i	nt
COc1ccc(S(=O)(=O)N2CCC(C(=O)Nc3cccc(C(C)=O)c3)CC2)cc1OC	i	nt	i	nt	nt	nt
COc1cccc2cc(C(=O)Nc3ccccc3C(N)=O)c(=O)oc12	i	nt	i	nt	nt	nt
Cc1ccc2[nH]c(=O)c(CN(CCCN(C)C)C(=S)NCCCN(C)C)cc2c1	i	nt	i	nt	nt	nt
COCCN=C1Sc2nc3cc4c(cc3cc2CN1Cc1ccco1)OCO4	i	nt	i	nt	nt	nt
COc1ccc(CC(=O)Nc2nn(C)c3nc4c(C)cccc4cc23)cc1	i	i	48	i	i	i
Cc1cccc2cc(C(c3nnnn3Cc3ccccc3)N3CCCCC3)c(=O)[nH]c12 (stereo not drawn)	68.5	nt	i	nt	nt	nt
O=C(Nc1ccc2c(c1)Cc1ccccc1-2)c1ccncc1	i	i	i	i	i	i
CCN1/C(=C/c2ccc3cc(C)ccc3[n+]2CC)Sc2ccc(C)cc21	i	nt	i	nt	nt	nt
COc1ccc2c(c1)c(CCN1C(=O)c3ccccc3C1=O)cn2C(=O)c1ccco1	i	55.0	i	i	i	i
Cc1cc(OC(=O)c2ccccc2)n(CCC#N)n1	i	102	i	i	i	nt
Cc1sc2ncn3c(SCC(=O)Nc4ccccc4-c4ccccc4)nnc3c2c1C	67	nt	i	nt	nt	nt
Cn1ccnc1C1(O)CC2CCC(C1)N2C(=O)c1ccco1 (stereo not drawn)	i	nt	nt	nt	nt	nt
Cc1cc2cc(CN(Cc3ccc4c(c3)OCO4)Cc3nnnn3C3CCCC3)c(=O)[nH]c2cc1C	63.9	i	i	i	i	nt
COc1cc(OC)cc(C(=O)N2CCC(C(=O)Nc3ccc(Cl)cc3)CC2)c1	i	nt	i	nt	nt	nt
COC(=O)C1C2C=CC3(CN(CCc4ccccc4)C(=O)C13)O2 (stereo not drawn)	i	i	51.0!	i	i	i
O=C(N/N=C/c1cn(-c2cccs2)nc1-c1ccccc1)c1ccccc1Cl	i	i	i	i	i	i
COc1ccc(NC(=O)CSc2nc3ccccc3c(=O)n2C2CCCCC2)cc1	i	nt	i	nt	nt	nt
COc1cc(C(=O)CC2(O)C(=O)N(C)c3ccccc32)cc(OC)c1OC (stereo not drawn)	i	nt	i	nt	nt	nt
COc1ccc(Cn2nnnc2C(c2cc3cccc(C)c3[nH]c2=O)N2CCCCC2)cc1 (stereo not drawn)	i	nt	i	nt	nt	nt
CN1CCN(S(=O)(=O)c2ccc(NC(=S)NC(=O)c3ccccc3)cc2)CC1	i	nt	i	i	i	i
Cc1cnc(C)c(N2CCC(C(=O)NC3CCCCC3)CC2)n1	i	nt	i	nt	nt	nt
CC(NC(=O)c1ccc(N(C)C)cc1)C1CC2CCC1C2 (stereo not drawn)	i	nt	nt	i	34	i
SMILES	EP2 modulator	S1P3 antagonist	PGE2 EP2 inh	S1P4 ag	S1P4 antagonist	Pf gamet viab
CCOc1ccc2nc(NC(=O)Nc3cccs3)sc2c1	i	58	i	i	i	nt
C[C@@]12CC[C@@H]3[C@H](CCC4=CC(=O)CC[C@]43C)[C@H]1CC[C@H]2C(=O)Cn1cnc2c(=S)nc[nH]c21	i	nt	41	nt	nt	nt
COc1cc(N=c2ssnc2Cl)cc(OC)c1OC	i	i	130	i	i	i
CCOc1ccc2[nH]c(=O)c(CN(Cc3cccnc3)C(=O)Nc3ccccc3OC)cc2c1	i	i	i	i	i	nt
CN(c1cccc(Cl)c1)S(=O)(=O)c1cccc(C(=O)Nc2nc3ccccc3[nH]2)c1	i	i	i	i	i	nt
O=[N+]([O-])c1ccc(Cl)c(CNc2ncnc3c2ncn3[C@@H]2CCCCO2)c1	i	nt	42.9	nt	nt	nt
O=C(NCc1ccco1)c1cccc(NC(=O)c2ccccc2)c1	i	i	i	i	i	i
Cc1nc2ccc(NC(=O)c3cc([N+](=O)[O-])cc([N+](=O)[O-])c3Cl)cc2s1	i	i	121	i	66	nt
S=c1nc(COc2ccccc2)[nH]c2ccccc12	65.7	nt	i	nt	nt	nt
c1csc(CCNc2ncnc3sc4c(c23)CCC4)c1	i	94	i	nt	nt	nt
Cc1ccc(C(=O)CCC(=O)Nc2ccc(Cl)c(S(=O)(=O)Nc3cccc(Cl)c3)c2)cc1	i	i	i	i	i	nt
O=c1c2ccccc2nc2n1-c1ccccc1CCC2	i	i	i	i	i	i
CCOc1cccc(/C(O)=C2/C(=O)C(=O)N(CCN(C)C)C2c2ccncc2)c1 (stereo not drawn)	i	nt	i	nt	nt	nt
O=C(NC1CCCc2c1cnn2-c1ccc(F)cc1F)c1ccccn1 (stereo not drawn)	i	i	45	i	i	i
c1cc(-c2sc(-c3ccncc3)c(-c3ccncc3)c2-c2ccncc2)ccn1	i	i	41!	i	i	i
COC(=O)C1CCN(C(=O)COc2ccc(Cl)cc2)CC1	i	i	i	i	i	nt
CCCC(=O)N1N=C(c2ccccc2)CC1c1cn(C)c2ccccc12 (stereo not drawn)	i	i	i	i	i	i
Cn1cnc([N+](=O)[O-])c1[Se]c1nc(N)nc2c1ncn2[C@H]1O[C@@H](CO)[C@H](O)[C@H]1O	i	nt	42.2	nt	nt	nt
[Cu].c1ccc2c(c1)-c1nc-2nc2[n-]c(nc3nc(nc4[n-]c(n1)c1ccccc41)-c1ccccc1-3)c1ccccc21	i	nt	54.3	nt	nt	nt
Cc1cc2oc(=O)cc(COC(=O)c3n[nH]c4ccccc34)c2cc1C	i	nt	nt	i	i	nt
Oc1c(Cl)cc(CN(Cc2cc(Cl)c(O)c(Cl)c2)C2CCCCC2)cc1Cl	i	nt	44	nt	nt	nt
CC(C)CNc1nc2c(c(=O)n(C)c(=O)n2C)n1Cc1cccc(Br)c1	62	nt	i	i	i	i
CC(=O)Nc1sc2c(c1C#N)CCC(C)C2 (stereo not drawn)	i	i	i	i	i	i
C[N+](C)(C)c1nc(N)nc2c1ncn2[C@H]1O[C@@H](CO)[C@H](O)[C@H]1O	i	nt	44.6	nt	nt	nt
CCOC(=O)c1c(NC(=O)CSc2nnc(C)c(=O)[nH]2)sc(C)c1-c1ccc(C)cc1	i	i	i	i	i	i
SMILES	EP2 modulator	S1P3 antagonist	PGE2 EP2 inh	S1P4 ag	S1P4 antagonist	Pf gamet viab
CSc1n[nH]c2nc3c(c(=O)n12)C1(CCCCC1)Cc1ccccc1-3	i	i	i	i	i	i
Cc1nnc(Sc2cc(NCCO)c([N+](=O)[O-])c3nonc23)s1	i	i	50	i	i	nt
CCCOC(=O)CN1C(=O)c2ccc(C(=O)OCCC)cc2C1=O	i	i	i	i	i	nt
CCOC(=O)C1=C(N)OC2=C(C(=O)CC(C)(C)C2)C1c1ccc(C)cc1 (stereo not drawn)	78.7	nt	i	nt	nt	nt
COc1ccc(C(CC(=O)O)NC(=O)COc2ccccc2)cc1OC (stereo not drawn)	i	i	i	i	i	i
CCNC(=O)c1cc2c(=O)n3cc(C)ccc3nc2n(CCCOC)c1=N	i	nt	i	nt	nt	nt
COc1ccccc1NC(=O)N(Cc1ccccc1)c1ccccn1	60.7	nt	i	i	i	nt
COc1cc2nc(/C=C/c3ccc(N(C)C)cc3)sc2cc1SC	i	54.9	i	i	i	i
COc1ccccc1-c1oc2ccccc2c1-c1ccc2c(c1)OCO2	nt	nt	nt	nt	nt	i
CC(C)(C)c1c2c(c(C(C)(C)C)c3c1OCN(Cc1ccccc1)C3)OCN(Cc1ccccc1)C2	i	nt	80	nt	nt	nt
Cc1sc2ncnc(SCC(=O)Nc3ccccc3-c3ccccc3)c2c1C	84	nt	i	nt	nt	nt
O=C(NCc1cccnc1)c1nnc(Cc2ccc(F)cc2)o1	i	i	nt	nt	nt	nt

Bioassay records deposited in PubChem BioAssay by several laboratories.
